Rows were chosen to be rich in hits. Some 1.1% of all compounds tested hit in one or more screens of this group.
HTT ATP protect: qHTS Multiplex Assay to Identify Dual Action Probes in a Cell Model of Huntington: Cytoprotection (ATP); PC12 HTT-Q103 induced, cytoprotection, ATP luminescence, 40 h; Potency, µM (top dose mostly 56.4 µM), hits mostly activators; 0.14% of 230,000 active; note: nearly all actives have a fitted effect of over 45% in size
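Rat PC12, Q103 Htt exon1-GFP fusion, ecdysone promoter; tebufenozide inducer 100 nM final; compound titration; qHTS, 1500 cells/well; ATPlite luminescent read.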
HttQ103 aggreg: qHTS Multiplex Assay to Identify Dual Action Probes in a Cell Model of Huntington: Aggregate Formation (GFP); AID 1688, 2009; Potency, µM (highest dose often 46.1 µM), hits mostly inhibitors; PC12 HttQ103-GFP aggregates, Acumen cytometry, 40 h; 1.1% of 220,000 active; note: nearly all actives have a fitted effect of over 60% in size
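Compounds (qHTS titration) were added to PC12 cells expressing an ecdysone-driven HTT exon 1 Q103–GFP fusion after induction with 100 nM tebufenozide. Aggregate formation was measured as GFP objects in cell lysates.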
NPSR antagonist: qHTS Assay for Antagonists of the Neuropeptide S Receptor: cAMP Signal Transduction | Q6W5P4 | CHO-NPSR cells, cAMP TR-FRET, antagonist mode | Potency, µM (titrated, usually from 38.3 µM), most hits filed as inhibitors | 1% of 220,000 active | AID 1461, 2008; note: nearly all actives have a fitted effect of over 50% in size
Target sequence (Q6W5P4 whole entry, looked up): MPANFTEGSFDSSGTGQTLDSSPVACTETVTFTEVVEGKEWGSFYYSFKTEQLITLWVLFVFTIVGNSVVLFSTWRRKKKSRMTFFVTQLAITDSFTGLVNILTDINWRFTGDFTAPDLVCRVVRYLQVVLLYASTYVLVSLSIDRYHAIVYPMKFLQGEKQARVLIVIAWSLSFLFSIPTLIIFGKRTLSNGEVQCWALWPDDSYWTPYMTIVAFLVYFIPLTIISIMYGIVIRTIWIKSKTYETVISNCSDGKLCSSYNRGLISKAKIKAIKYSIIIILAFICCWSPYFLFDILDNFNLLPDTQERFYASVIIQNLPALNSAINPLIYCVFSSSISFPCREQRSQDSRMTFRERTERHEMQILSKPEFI
CBFb RUNX1 block: qHTS Assay for Compounds Blocking the Interaction Between CBF-beta and RUNX1 for the Treatment of Acute Myeloid Leukemia | Runt-related transcription factor 1 (Homo sapiens) + Core-binding factor subunit beta … | Potency, µM (series often up to 59.8 µM), hits mostly inhibitors | 230,000 tested, under 10 active | AID 1477, 2009 | AlphaScreen CBFb-His/RUNX1-biotin binding, biochemical
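Bead-based AlphaScreen assay; binding partners His-tagged CBF-beta and biotinylated RUNX1 at 30 nM each. Compound exposure 15 min after a 20-min protein preincubation; bead step 90 min; all steps at room temperature.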
Lamin A splicing: qHTS Assay for Modulators of Lamin A Splicing; HeLa LMNA splicing GFP/RFP minigene ratio, 48 h; Potency, µM (top dose mostly 46.1 µM), actives largely listed as inhibitors; 0.01% of 200,000 active; AID 1487, 2009; active = well fitted inhibition curve with a large enough effect in the signal ratio, with a control signal flat, not every such curve was filed as active; inconclusive = small, poorly fitted or top-dose-only effect, or effect the other way, or a change in a side signal; the % refers to the signal ratio
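S3 HeLa stable clones carrying a lamin A-EGFP splicing minigene plus DsRed2 were seeded at 600 cells/well in Opti-MEM with 2% FBS, pin-dosed and incubated 48 h at 37°C. Acumen cytometry (488 nm) gave the GFP/RFP total-intensity ratio.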
MBNL1 CUG block: qHTS Assay for Inhibitors of MBNL1-poly(CUG) RNA binding | Muscleblind-like protein 1 (Homo sapiens), Q9NR56 | TR-FRET MBNL1-His/biotin-(CUG)12 binding, 665/545 ratio | Potency, µM (top dose mostly 57.5 µM), most hits filed as inhibitors | 0.036% of 280,000 active; active = well fitted inhibition curve with a large enough effect in the signal ratio, with a control signal flat, not every such curve was filed as active; inconclusive = small, poorly fitted or top-dose-only effect, or effect the other way, or a change in a side signal; inactive = no such curve, though single readings can be large or run the other way; the % refers to the signal ratio
Target sequence (Q9NR56 whole entry, looked up): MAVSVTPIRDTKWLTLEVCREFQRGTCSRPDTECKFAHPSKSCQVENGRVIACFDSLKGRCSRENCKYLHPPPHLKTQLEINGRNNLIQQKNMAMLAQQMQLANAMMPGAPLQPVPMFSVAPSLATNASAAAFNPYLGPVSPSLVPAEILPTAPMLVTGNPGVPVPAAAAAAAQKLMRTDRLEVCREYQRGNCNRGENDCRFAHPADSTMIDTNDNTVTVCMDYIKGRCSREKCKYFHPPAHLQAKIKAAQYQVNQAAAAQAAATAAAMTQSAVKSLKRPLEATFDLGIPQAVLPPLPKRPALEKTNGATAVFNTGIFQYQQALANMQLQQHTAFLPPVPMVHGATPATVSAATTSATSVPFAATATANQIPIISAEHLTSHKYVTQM
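Ratiometric TR-FRET (665 over 545 nm, excitation 340 nm) tracks disruption of MBNL1-His/biotin-(CUG)12 complex after 60 min at room temperature, with compounds at 92 nM to 58 uM final.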
Hits are given with their value; ! = repeats disagree; [ ] = dose if it differs, or a comment. Unless noted, calls come from the whole dose curve; as a rule, active = well fitted curve in the direction sought with a large enough effect; inconclusive = small, poorly fitted or top-dose-only effect, or another doubt; inactive = no such curve, though single readings can be large; an effect the other way counts as inactive or inconclusive.

O=c1[nH]c(=O)n(Cl)c(=O)n1Cl was read as HTT ATP protect 14µM, HttQ103 aggreg inactive and Lamin A splicing inconclusive.
COc1cc(/C=C/C(=O)c2c(O)n(CCc3ccccc3)c(=O)[nH]c2=O)ccc1O was read as HTT ATP protect inactive[10 µM], HttQ103 aggreg inactive[9.22 µM], NPSR antagonist 10µM, CBFb RUNX1 block inactive, Lamin A splicing inconclusive and MBNL1 CUG block inactive.
O=C1NC(=O)N(Cc2ccccc2)C(=O)/C1=C/C=C/c1ccco1 was read as HTT ATP protect inactive[10 µM], HttQ103 aggreg inactive[9.22 µM], NPSR antagonist inconclusive and MBNL1 CUG block inactive.
`CCC(=NCc1ccc2c(c1)OCO2)c1c(O)n(C)c(=O)n(C)c1=O` gave HTT ATP protect inactive[0.074 µM], HttQ103 aggreg 20µM, NPSR antagonist inactive, CBFb RUNX1 block inactive, Lamin A splicing inconclusive and MBNL1 CUG block inactive.
Screening CC(=NCc1ccc2c(c1)OCO2)c1c(O)n(C)c(=O)n(C)c1=O returned HTT ATP protect inactive[10 µM], HttQ103 aggreg inactive, NPSR antagonist inactive, CBFb RUNX1 block inactive, Lamin A splicing inconclusive and MBNL1 CUG block inactive.
CCCCCCCCCCCCOCCOCCOCCOCCOCCOCCOCCOCCOCCO was read as HTT ATP protect inactive, HttQ103 aggreg inconclusive and CBFb RUNX1 block inactive.
For CC(C)CNCCc1ccccn1 the results were HTT ATP protect inactive[10 µM].
Screening CC(C)(C)NCC1(CO)SC(N)=NC1=O (centres undefined) returned HTT ATP protect inactive, HttQ103 aggreg 22µM, NPSR antagonist inactive, CBFb RUNX1 block inactive, Lamin A splicing inconclusive and MBNL1 CUG block inactive.
`CCC(=NCCc1c[nH]c2ccccc12)c1c(O)n(C)c(=O)n(C)c1=O` gave HTT ATP protect inactive, HttQ103 aggreg 7.9µM, NPSR antagonist inactive, CBFb RUNX1 block inactive, Lamin A splicing inconclusive and MBNL1 CUG block inactive.
`O=C(/C=C/c1ccccc1)c1c(O)n(CCc2ccccc2)c(=O)[nH]c1=O` gave HTT ATP protect inactive[10 µM], HttQ103 aggreg inconclusive, NPSR antagonist 13µM, CBFb RUNX1 block inactive and Lamin A splicing inconclusive.
CC(=O)[O][Hg][c]1ccccc1 was read as HTT ATP protect inactive, HttQ103 aggreg 1.6µM, CBFb RUNX1 block inactive and Lamin A splicing inconclusive.
`CCN1/C(=C\C=C\C2=[N+](CC)c3ccccc3C2(C)C)C(C)(C)c2ccccc21` gave HTT ATP protect inactive, HttQ103 aggreg 0.56µM, NPSR antagonist 16µM, CBFb RUNX1 block inconclusive, Lamin A splicing inconclusive and MBNL1 CUG block inconclusive.
`COc1cc(/C=C/[N+](=O)[O-])ccc1O` gave HttQ103 aggreg 25µM, NPSR antagonist inconclusive, CBFb RUNX1 block inactive[2.36 µM], Lamin A splicing inconclusive and MBNL1 CUG block inactive.
For CCC(=NCCOc1ccc(Cl)cc1)c1c(O)n(C)c(=O)n(C)c1=O the results were HTT ATP protect inactive, HttQ103 aggreg 11µM, NPSR antagonist inactive, CBFb RUNX1 block inactive, Lamin A splicing inconclusive and MBNL1 CUG block inactive.
CCC(=NCCc1c[nH]c2ccccc12)c1c(O)n(-c2ccc(C)cc2)c(=O)[nH]c1=O was read as HTT ATP protect inactive[10 µM], HttQ103 aggreg inconclusive, NPSR antagonist inactive, CBFb RUNX1 block inactive, Lamin A splicing inconclusive and MBNL1 CUG block inactive.
Screening CC(c1ncncc1F)[C@](O)(Cn1cncn1)c1ccc(F)cc1F (some centres undefined) returned HTT ATP protect inactive, HttQ103 aggreg inactive and Lamin A splicing inconclusive.
For CCC(=NCCN1CCCCC1)c1c(O)n(C)c(=O)n(C)c1=O the results were HTT ATP protect inactive, HttQ103 aggreg inactive, NPSR antagonist inactive, CBFb RUNX1 block inactive, Lamin A splicing inactive and MBNL1 CUG block inactive.
`c1ccc2c(c1)OC[C@@H](C1=NCCN1)O2` gave HTT ATP protect 5µM!, CBFb RUNX1 block inactive and Lamin A splicing inconclusive.
`CC[n+]1c(/C=C/N(C)c2ccccc2)sc2ccc(Cl)cc21` gave HTT ATP protect inactive, HttQ103 aggreg 13µM, NPSR antagonist inactive, CBFb RUNX1 block inactive, Lamin A splicing inconclusive and MBNL1 CUG block inconclusive.
For CCn1nc(-c2cccs2)nc2c(=O)n(C)c(=O)nc1-2 the results were HTT ATP protect inactive[10 µM], HttQ103 aggreg 18µM, NPSR antagonist 2.5µM, CBFb RUNX1 block inconclusive, Lamin A splicing inconclusive and MBNL1 CUG block inconclusive.
Screening CC(C)C[C@H](NP(=O)(O)O[C@@H]1O[C@@H](C)[C@@H](O)[C@@H](O)[C@H]1O)C(=O)N[C@@H](Cc1c[nH]c2ccccc12)C(=O)O returned HTT ATP protect inactive[1.9 µM].
Screening CCOc1cc(-c2c(C#N)c(=O)[nH]c3c2c(C)nn3-c2ccc(F)cc2)ccc1O returned HTT ATP protect inactive, HttQ103 aggreg 13µM, NPSR antagonist inconclusive, CBFb RUNX1 block inactive, Lamin A splicing inconclusive and MBNL1 CUG block inactive.
CC(C)c1ccc(N2C(=O)NC(=O)/C(=C\C=C\c3ccco3)C2=O)cc1 was read as HTT ATP protect inactive, HttQ103 aggreg inconclusive, NPSR antagonist 4µM, CBFb RUNX1 block inactive and MBNL1 CUG block inactive.
Screening O=C1NC(=O)N(c2ccccc2)C(=O)/C1=C/c1ccc(Sc2ccccc2)o1 returned HTT ATP protect inactive, HttQ103 aggreg inactive, NPSR antagonist 10µM, CBFb RUNX1 block inactive, Lamin A splicing inconclusive and MBNL1 CUG block inactive.
`CCn1nc(/C=C/c2ccccc2)nc2c(=O)n(C)c(=O)nc1-2` gave HTT ATP protect inactive[10 µM], HttQ103 aggreg inactive[9.22 µM], NPSR antagonist inactive, CBFb RUNX1 block inactive, Lamin A splicing inactive and MBNL1 CUG block inactive.
For CC(=O)/C=C/c1ccccc1 the results were HTT ATP protect inactive and CBFb RUNX1 block inactive.
`Oc1cc(Cl)ccc1Oc1ccc(Cl)cc1Cl` gave HTT ATP protect 7.1µM, CBFb RUNX1 block inactive and Lamin A splicing inconclusive.
O=C(O)c1ccccc1-c1c2cc(Br)c(=O)cc-2oc2[c]([Hg])c(O)c(Br)cc12 was read as HTT ATP protect inactive, HttQ103 aggreg 5µM, CBFb RUNX1 block inactive and Lamin A splicing inconclusive.
CN(C)CS/C(N)=N/[C@H](O)C(Cl)(Cl)Cl was read as HTT ATP protect inactive[10 µM].
For O=C1C[C@@H]2OCC=C3CN4CC[C@]56c7ccccc7N1[C@H]5[C@@H]2[C@H]3C[C@@H]46 the results were HTT ATP protect inactive.
`Oc1c(Br)cc(Br)cc1Oc1ccc(Br)cc1Br` gave HttQ103 aggreg 13µM, NPSR antagonist inactive, CBFb RUNX1 block inconclusive, Lamin A splicing inconclusive and MBNL1 CUG block inactive.

Compound activity (PubChem BioAssay)
